Screening data from PubChem.
An excerpt weighted towards active compounds, which were near 4.5% of everything screened.
BJeLR viability = kills HRASV12-expressing BJeLR cells; BJeLR (HRASV12) viability, CellTiter-Glo ATP luminescence, 48 h; 0.17% of 300,000 active; inhibition, % (concentration not given with the values); in the data active means inhibition above about 50%
PrP UTR inh = suppresses PrP 5' UTR mRNA reporter expression; 0.35% of 340,000 active; inhibition, % (no concentration beside the values); AID 488862; cell-based PrP 5' UTR mRNA reporter, plate reader; in the data active means inhibition above about 52%; further: 0 = median of the neutral control wells
PrPC surface inh = reduces human prion protein on the cell surface; P04156; cell surface PrPC, TR-FRET read-out; inhibition, % at 13.8 µM; 0.43% of 370,000 active; in the data active means inhibition above about 24%; further: 0% = median of the test wells and 100% = reference compound wells
GDH-TPI inh = counter-screen for M. tuberculosis FBA inhibitors: GDH-TPI coupled enzymes; GDH-TPI coupled enzyme counterscreen, NADH absorbance; inhibition, % at 4.8 µM; 1.2% of 360,000 active; in the data active means inhibition above about 30%;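 further: 0% = DMSO wells and 100% = wells lacking the enzyme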
PfHsp40 yeast = rescue of PfHsp40-mediated yeast toxicity; S. cerevisiae expressing PfHsp40, growth rescue, ATP luminescence; 0.68% of 340,000 active; AID 504582; growth rescue, % at 12.5 µM; in the data active means growth rescue above about 28%, passing the limit was not always enough;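 further: yeast W303a lacking pdr1 and pdr3 grown in galactose medium; growth measured after three days at 30 °C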
FBA Mtb inh = inhibits M. tuberculosis FBA enzyme; P9WQA3; purified M. tuberculosis FBA, fluorescence read-out; inhibition, % at 1 µM; 2.3% of 360,000 active; AID 588726; in the data active means inhibition above about 27%;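 further: 0% = vehicle and 100% = reference inhibitor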
Target sequence (P9WQA3 whole entry, looked up): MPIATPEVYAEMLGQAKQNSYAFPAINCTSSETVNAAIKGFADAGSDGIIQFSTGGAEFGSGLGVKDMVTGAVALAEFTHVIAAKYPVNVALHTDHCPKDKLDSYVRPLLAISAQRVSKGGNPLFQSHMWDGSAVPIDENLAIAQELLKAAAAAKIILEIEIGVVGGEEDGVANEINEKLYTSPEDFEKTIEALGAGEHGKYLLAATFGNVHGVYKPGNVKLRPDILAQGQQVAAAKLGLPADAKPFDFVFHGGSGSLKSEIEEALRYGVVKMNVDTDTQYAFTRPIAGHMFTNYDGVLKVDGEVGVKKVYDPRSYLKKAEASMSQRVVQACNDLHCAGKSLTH
* = called active by the depositor; / = no result given; + = active, no number.

SMILES	BJeLR viability	PrP UTR inh	PrPC surface inh	GDH-TPI inh	PfHsp40 yeast	FBA Mtb inh
CC(c1ccc(O)cc1)c1cn(C)c2ccccc12 (stereo unspecified)	/	/	6	/	/	/
CC(Oc1ccc2c(c1)oc(=O)c1ccccc12)C(=O)NCCN1CCOCC1 (stereo unspecified)	-3	-3	-4	5	0	60*
COc1ccc(C#Cc2c(-c3ccccc3)n(C)c3ccccc23)cc1	/	1	10	12	-1	10
COc1ccc2cc(C(=O)C3CCCN(C(=O)c4cccnc4)C3)ccc2c1 (stereo unspecified)	2	-19	16	18	2	163*
Cc1ccc(C)c(NC(=O)/C(C#N)=C/c2ccc[nH]2)c1	-2	-2	-7	31*	-1	-3
Nc1ccc(-c2nc3cc(N)ccc3s2)cc1	/	-19	1	15	3	18
O=C(COc1ccc2c3c(c(=O)oc2c1)CCC3)NCc1cccnc1	1	-7	-1	16	0	26
COc1cc(C)c(/C=C/C(C)=C/C=C/C(C)=C/C(=O)O)c(C)c1C	6	-14	1	61*	1	-1
COC(=O)C1=C(C)N(Cc2ccccc2C(F)(F)F)C(=NCc2ccc3c(c2)OCO3)NC1c1ccc(Cl)cc1 (stereo unspecified)	/	/	-8	/	/	/
Nn1c(SCc2ccc([N+](=O)[O-])cc2)nnc1-c1n[nH]c2c1CCC2	/	/	-17	/	/	/
Fc1cccc(/C=N/Nc2ccccn2)c1	4	-94	-2	49*	-1	-3
Cc1[nH]n(-c2cccc3ccccc23)c(=O)c1/C=N/NC(=O)c1cccc([N+](=O)[O-])c1	6	-44	11	28	83*	-6
O=C(c1ccco1)N1CCN(C(=O)c2ccccc2OCc2ccc(Cl)cc2)CC1	-4	-15	5	13	253*	-2
CCOc1ccc2nc(-c3ccccc3)nc(SCC(=O)Nc3ncc(C)s3)c2c1	5	-19	4	11	-1	4
CN(CCc1ccccc1)C(=O)c1cccc(NC(=O)Cc2cccc(NC(=O)C3CCCN(C(=O)C4CCCCC4)C3)c2)c1 (stereo unspecified)	/	-8	11	8	1	-1
COC(=O)C[C@H]1CC[C@H]2[C@H](COc3ccc(NS(=O)(=O)c4ccccc4C)cc3C(=O)N2C)O1	/	/	2	/	/	/
CCCc1nc2ccccc2c(=O)n1/N=C/c1ccc(O)cc1O	1	-19	-2	31*	0	0
Cc1cccc(NC(=O)c2cnc3sccn3c2=O)n1	11	-58	-1	33*	1	9
COCCCn1c(N)c(C(=O)NCc2ccco2)c2nc3ccccc3nc21	1	-31	-7	/	1	/
CCOC(=O)c1c(NC(=O)CSc2nc3ccccc3s2)sc(C(C)=O)c1C	-5	-20	2	33*	1	0
Cc1ccc(C)c(NC(=O)c2ccc3c(c2)CCN3S(C)(=O)=O)c1	/	/	-1	-5	/	0
O=C(Nc1ccc(C2=NCCN2)cc1)c1ccc(C(=O)Nc2ccc(C3=NCCN3)cc2)c(Cl)c1	-13	-18	1	7	234*	0
C/C(=N\Nc1nccnc1Cl)c1c(F)c(F)c(F)c(F)c1F	4	-17	0	8	59*	0
Cc1cccc(N(C)S(=O)(=O)c2ccc3[nH]cc(C(=O)N4CCOCC4)c(=O)c3c2)c1	-5	-5	7	9	-2	6
CN(C)/C=C/C(=O)c1ccc(-n2cccc2)cc1	2	-74	-7	18	4	0
SMILES	BJeLR viability	PrP UTR inh	PrPC surface inh	GDH-TPI inh	PfHsp40 yeast	FBA Mtb inh
CCOc1ccc(CN2CCN(c3cc(C)nc4c5c(C)cc(C)nc5nn34)CC2)cc1	2	/	/	/	/	/
Cc1c(CCC(=O)NCCCN2CCCC2=O)c(=O)oc2cc(O)ccc12	1	-9	1	19	0	+
CCCCCc1ccc(NC(=O)O[C@@H]2CC[C@@]34CCCN3C(=O)CCC[C@H]4C2)cc1	/	/	-3	/	/	/
CSc1ccc(/C=C2\CCn3c2nc2cc(C(=O)O)ccc2c3=O)cc1	-3	-26	-15	63*	0	7
COc1ccccc1-n1cnc2cc(NCc3cccs3)ccc21	60*	-11	24	-1	1	1
CCn1cc(/C=C(\NC(=O)c2cc(OC)c(OC)c(OC)c2)C(=O)N2CCOCC2)c2ccccc21	/	/	0	31*	/	0
CC(=NNc1nc2ccccc2s1)c1ccncn1	/	-60	17	34*	150*	-4
Cc1ccc(/C=C/C(=O)c2ccccc(=O)c2O)c(C)c1	16	-9	-7	15	183*	-1
COc1ccc2c(Cl)c(C(=O)N/N=C3\CCCC(=O)C3)sc2c1	-1	-40	-2	34*	-1	-5
Oc1ccc(-c2cnc(-c3ccc(O)cc3)nc2)cc1	-9	-64	13	17	-2	1
COc1cc(C=C2C(=O)NC(=O)NC2=O)ccc1O	4	-7	6	32*	1	1
CCCn1c(=O)c2[nH]c(-c3ccc(S(=O)(=O)O)cc3)nc2n(CCC)c1=O	/	-24	4	9	0	+
C[C@H]1C(=O)[C@]23C[C@H]1CC[C@H]2[C@]1(C)[C@@H](O)CC[C@@](C)(C(=O)O)[C@H]1C[C@@H]3O	/	/	-3	/	/	/
O=C(NNC(=S)Nc1ccccc1)C1CCCCC1	14	-27	5	-4	-1	-2
COc1ccccc1C(=O)Nc1cc2c(ccc3ccccc32)oc1=O	-1	/	/	/	/	/
c1ccc2cc(Cn3ccc4ccc(-c5ccc6ccn(Cc7ccc8ccccc8c7)c6c5)cc43)ccc2c1	/	/	-4	/	/	/
COc1ccc(C(C)(O)c2nc(-c3ccc4c(c3)OCO4)cs2)cc1 (stereo unspecified)	/	/	4	5	/	-4
CCOC(=O)c1sc2ncnc(N3CCN(C)CC3)c2c1C	4	-5	-4	33*	-1	8
CC1=C(C(=O)OC2CCCCC2)C(c2ccccc2Br)NC(=O)N1 (stereo unspecified)	5	3	7	9	0	1
N#CC(C#N)=Cc1c[nH]c(=O)c(C#N)c1Nc1ccccc1	-5	/	-23	16	/	+
CCCCCn1nnnc1C1(C)CN(S(C)(=O)=O)CC(=O)N1Cc1ccco1 (stereo unspecified)	/	/	5	/	/	/
CSc1ccccc1NC(=O)CN(C)CC(=O)Nc1ccccc1C(F)(F)F	2	-40	-5	4	0	2
CC(CC(=O)c1ccccc1)=NCCCN=C(C)CC(=O)c1ccccc1	/	/	-3	60*	/	-2
COc1ccc(-c2nc(C#N)c(NCC3CCCO3)o2)cc1 (stereo unspecified)	-4	-47	9	16	1	177*
COc1cccc(C(=O)Nc2nc(-c3ccc(S(=O)(=O)N4CCOCC4)cc3)cs2)c1	6	-14	7	13	1	4
Cc1cc(=S)[nH]c(=S)[nH]1	-13	-5	3	35*	-1	-1
